Measured values taken from PubChem BioAssay (NCI).
“And” between values parts separate entries of the source, which are not always exact repeats. Equal entries are not always repeated. About 79,000 compounds went through this panel and 15% of them were active in at least one assay; those are over-represented in the sample as a whole. The source made the active and inactive calls. Rule as the data show it: active = growth inhibition above about 70%; inactive = the rest.

assay: NCI Yeast Anticancer Drug Screen. Data for the cln2 rad14 strain (AID 165);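 also: 0% = growth equal to vehicle treated cultures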; settings: S. cerevisiae cln2 rad14 strain, at 50.0 µM (retest, dose inferred, filed as 5.0), active compounds read high
Method in brief: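 Readout is yeast growth inhibition versus vehicle-treated controls, using a strain with cln2 and rad14 alterations exposed to compound.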

SMILES	growth inhibition
COC(COC(N)=O)C1=C(N2CC2)C(=O)C(C)=C(N2CC2)C1=O (configuration not stated)	98% (active)
Cc1nc(Cl)c(CBr)c(Cl)n1	100% (active)
C[n+]1[se]nc2cc(C(=O)c3ccccc3)ccc21 (tested in a mixture with another compound)	99% (active)
O=C(O)c1ccccc1.[Ag]	97% (active) and 100% (active)
CC(C)(Br)C(=O)C(Br)Br	99% (active)
COC1(OC)C(Cl)=C(Cl)C(Cl)=C1Cl	42% (inactive)
C=C[C@H]1CN2CC[C@H]1C[C@@H]2[C@@H](O)c1ccnc2ccccc12	14% (inactive)
[C-]#[O+].[C-]#[O+].[Ir].[O-]c1ccc2ccccc2c1N=Nc1ccccc1	-2% (inactive)
O=C(Nc1ccccc1)OC(C[N+](=O)[O-])C(Cl)(Cl)Cl (configuration not stated)	91% (active)
O=c1c2ccccc2[se]n1-c1cccnc1	40% (inactive)
CC12CCC(C1)C(C)(C)C2OC(=O)c1ccccc1N (configuration not stated)	32% (inactive)
CC(=O)[O][Hg][c]1cc2c(cc1O)Cc1cc([N+](=O)[O-])ccc1-2	98% (active)
OC1(c2ccccc2)CC2CCC(C1)N2CCCC(O)(c1ccccc1)c1ccccc1 (configuration not stated)	52% (inactive)
ClC1=C(Cl)C(Cl)(Cl)SS1	99% (active)
COC(=O)C(F)C(Br)C(=O)OC (configuration not stated)	-42% (inactive)
c1ccc2c(NCCCCCCNc3c4ccccc4nc4ccccc34)c3ccccc3nc2c1	57% (inactive)
c1ccc2c(NCCCCCCCCNc3c4ccccc4nc4ccccc34)c3ccccc3nc2c1	83% (active)
CN(Cc1ccccc1)CC(O)c1ccc(Cl)cc1 (configuration not stated)	25% (inactive)

SMILES	growth inhibition
Br[C](Br)(Br)[Hg][c]1ccccc1	98% (active)
Cc1cc(N=Nc2ccccc2C)ccc1N	98% (active) and 96% (active)
C/C(=N\N=C(/[Se])N1CC2CCC(CC2)C1)c1ccccn1	65% (inactive)
CCCCCCCCCC[Se]C#N	99% (active)
CCN(CC)CC.CCOc1ccc(NC(=O)N=C=[N-])cc1.[CH-]1CCCCC1.[CH-]1CCCCC1.[CH-]1CCCCC1.[Cl-].[Sn+4]	99% (active)
Cc1cc(N(C)C)c2ccccc2[n+]1CCCCCCCCCC[n+]1c(C)cc(N(C)C)c2ccccc21	96% (active)
CCC[CH2][Sn]1([CH2]CCC)[O]CC(CN2CCCC2)[O]1 (configuration not stated)	95% (active)
N#Cc1ccc([Se]c2ccccc2)cc1	73% (active)
O=c1ssc(Cl)c1Cl	98% (active)
Nc1nc(N)c(-c2ccc(Cl)c(Cl)c2)c(CP(Cl)(Cl)(Cl)Br)n1	22% (inactive)
Cc1ccc(P(c2ccc(C)cc2)c2ccc(C)cc2)cc1	44% (inactive)
O=C(O)c1ccccc1[Se][Se]c1ccccc1C(=O)O	46% (inactive)
CC1CC(C)CC(C)C(O)/C(C#N)=C/C=C/CC(C2CCCC2C(=O)O)OC(=O)CC(O)C(C)C1 (configuration not stated)	-20% (inactive)
CCC[CH2][Pb]([Cl])([CH2]CCC)[CH2]CCC	98% (active)
CNC(Cc1ccccc1)c1ccc(OC)c(OC)c1 (configuration not stated)	13% (inactive)
CC1C(=O)OCC1(C)O (configuration not stated)	0% (inactive)
O=C(Nc1ccccc1)c1cc([N+](=O)[O-])ccc1O	86% (active)
N=P(c1ccccc1)(c1ccccc1)c1ccccc1 (tested in a mixture with another compound)	10% (inactive)

same assay, conditions: S. cerevisiae cln2 rad14 strain, at 50.0 µM, active compounds read high

SMILES	growth inhibition
COC(COC(N)=O)C1=C(N2CC2)C(=O)C(C)=C(N2CC2)C1=O (configuration not stated)	50.6% (inactive)
Cc1nc(Cl)c(CBr)c(Cl)n1	33.8% (inactive)
C[n+]1[se]nc2cc(C(=O)c3ccccc3)ccc21 (tested in a mixture with another compound)	99% (active)
O=C(O)c1ccccc1.[Ag]	91.6% (active) and 91.4% (active)
CC(C)(Br)C(=O)C(Br)Br	88.8% (active)
COC1(OC)C(Cl)=C(Cl)C(Cl)=C1Cl	-9.85% (inactive)
C=C[C@H]1CN2CC[C@H]1C[C@@H]2[C@@H](O)c1ccnc2ccccc12	8.55% (inactive)
[C-]#[O+].[C-]#[O+].[Ir].[O-]c1ccc2ccccc2c1N=Nc1ccccc1	50.7% (inactive)
O=C(Nc1ccccc1)OC(C[N+](=O)[O-])C(Cl)(Cl)Cl (configuration not stated)	42.6% (inactive)
O=c1c2ccccc2[se]n1-c1cccnc1	15.5% (inactive)
CC12CCC(C1)C(C)(C)C2OC(=O)c1ccccc1N (configuration not stated)	-8.95% (inactive)
CC(=O)[O][Hg][c]1cc2c(cc1O)Cc1cc([N+](=O)[O-])ccc1-2	94.1% (active)
OC1(c2ccccc2)CC2CCC(C1)N2CCCC(O)(c1ccccc1)c1ccccc1 (configuration not stated)	2.55% (inactive)
ClC1=C(Cl)C(Cl)(Cl)SS1	91.5% (active)
COC(=O)C(F)C(Br)C(=O)OC (configuration not stated)	84.2% (active)
c1ccc2c(NCCCCCCNc3c4ccccc4nc4ccccc34)c3ccccc3nc2c1	8.4% (inactive)
c1ccc2c(NCCCCCCCCNc3c4ccccc4nc4ccccc34)c3ccccc3nc2c1	46.7% (inactive)
CN(Cc1ccccc1)CC(O)c1ccc(Cl)cc1 (configuration not stated)	48.5% (inactive)

SMILES	growth inhibition
Br[C](Br)(Br)[Hg][c]1ccccc1	89.3% (active)
Cc1cc(N=Nc2ccccc2C)ccc1N	91.1% (active) and 91.5% (active)
C/C(=N\N=C(/[Se])N1CC2CCC(CC2)C1)c1ccccn1	85.2% (active)
CCCCCCCCCC[Se]C#N	97.3% (active)
CCN(CC)CC.CCOc1ccc(NC(=O)N=C=[N-])cc1.[CH-]1CCCCC1.[CH-]1CCCCC1.[CH-]1CCCCC1.[Cl-].[Sn+4]	89.5% (active)
Cc1cc(N(C)C)c2ccccc2[n+]1CCCCCCCCCC[n+]1c(C)cc(N(C)C)c2ccccc21	91% (active)
CCC[CH2][Sn]1([CH2]CCC)[O]CC(CN2CCCC2)[O]1 (configuration not stated)	82.3% (active)
N#Cc1ccc([Se]c2ccccc2)cc1	57% (inactive)
O=c1ssc(Cl)c1Cl	89.1% (active)
Nc1nc(N)c(-c2ccc(Cl)c(Cl)c2)c(CP(Cl)(Cl)(Cl)Br)n1	9.75% (inactive)
Cc1ccc(P(c2ccc(C)cc2)c2ccc(C)cc2)cc1	35.9% (inactive)
O=C(O)c1ccccc1[Se][Se]c1ccccc1C(=O)O	8.05% (inactive)
CC1CC(C)CC(C)C(O)/C(C#N)=C/C=C/CC(C2CCCC2C(=O)O)OC(=O)CC(O)C(C)C1 (configuration not stated)	92.4% (active)
CCC[CH2][Pb]([Cl])([CH2]CCC)[CH2]CCC	91.2% (active)
CNC(Cc1ccccc1)c1ccc(OC)c(OC)c1 (configuration not stated)	-15.6% (inactive)
CC1C(=O)OCC1(C)O (configuration not stated)	0.75% (inactive)
O=C(Nc1ccccc1)c1cc([N+](=O)[O-])ccc1O	32.5% (inactive)
N=P(c1ccccc1)(c1ccccc1)c1ccccc1 (tested in a mixture with another compound)	25.4% (inactive)
